Data published in ChEMBL document CHEMBL4513216, “Probing the Open Global Health Chemical Diversity Library for Multistage-Active Starting Points for Next-Generation Antimalarials” (ACS Infect Dis, 2020).
In all, about 69,000 compounds went through this assay and about 8,600 (12%) showed an effect of 50% or more. Many of the other results were omitted from the sample, so strong results are more common in it than they were.

What follows are compounds tested on Plasmodium berghei (assay: Screen against P. berghei liver stage (PbLuc), transformed with Luciferase, at 10uM). Conditions: tested at 10 uM.
Assay type: functional, HepG2

| Compound | INHIBITION [%] |
| --- | --- |
| Cc1cn2c(n1)CCC(NS(=O)(=O)c1cc(C)sc1C)C2 (configuration not stated) | 61.5 |
| CN(CCOc1cccc(CNS(C)(=O)=O)c1)C1CCOCC1 | 39.5 |
| Cc1ccc(C)c(OCC(=O)NC2CCN(c3ccccn3)CC2)c1 | -43.2 |
| CO[C@H]1CCN(Cc2ccoc2)C[C@@H]1Cc1ccccc1 | 41.4 |
| Cc1c(-c2cc(C(F)(F)F)nc(N3CCC(N)CC3)n2)cnn1C | 50.8 |
| COCCc1noc(C2CCCN(c3nc(N)nc4c3CCCC4)C2)n1 (configuration not stated) | 65.2 |
| COC(=O)CCn1ccc(=O)c2cc(OC)ccc21 | -80.3 |
| CC(NCc1ccc(OCc2nccn2C)cc1)c1cccnc1 (configuration not stated) | -63.6 |
| O=S(=O)(N1CCOCC1)N1CCCCC1CCn1cccn1 (configuration not stated) | -84.5 |
| Cc1cccc(N2CCOCC3(C2)CN(c2ccccc2)C(=O)CO3)n1 (configuration not stated) | 59.3 |
| COc1cccc(CNCc2nc3ccccc3c(=O)[nH]2)c1 | 16.5 |
| c1ccc2c(OCCN3CCn4c(nnc4C4CC4)C3)cccc2c1 | 21.5 |
| O=C1CCC(=O)c2oc3ccccc3c2N1 | -23 |
| COc1c(CNCC(O)COc2ccc3c(c2)OCO3)c(C)nn1C (configuration not stated) | 21.5 |
| Cn1ccnc1C(=O)N1CCCC(Cn2cc(CO)nn2)C1 (configuration not stated) | 47.6 |
| COCCN1CC(=O)c2sc(NCc3ccccc3)nc2C1 | -0.371 |
| Cc1ccc(-c2cc(C(F)(F)F)nc(N3CCOCC3)n2)s1 | 29.8 |
| CN(CCc1ccccn1)C(=O)C(O)c1cc(Cl)cc(Cl)c1 (configuration not stated) | 10.1 |
| CC(C)Cc1cc(C(=O)NCc2nnc[nH]2)[nH]n1 | -21.3 |
| Cc1nn(C)c(N(C)C)c1CNC1CCOc2ccccc21 (configuration not stated) | -5.05 |
| Cc1cnc(C(=O)N2CCOCC2C)cn1 (configuration not stated) | 33.7 |
| CC(C)(C)c1cnc(CN2CCC(NC(=O)NC3CCCCC3)CC2)o1 | 60.8 |

| Compound | INHIBITION [%] |
| --- | --- |
| CCCc1nc(CNCC2CCCN2c2cccnn2)cs1 (configuration not stated) | 48.2 |
| CC(=O)N1CCCCC[C@@H]2[C@@H]1[C@H](c1cccc(F)c1)CN2CCC(N)=O | 32.95 |
| N#Cc1ccc(S(=O)(=O)N2CSCC2C(=O)NCC(F)(F)F)cc1 (configuration not stated) | -13.5 |
| Cc1cccc(CN2CCC(c3nccn3CC(N)=O)CC2)n1 | 58.3 |
| CCOCCc1nc(Cc2ccccc2)n[nH]1 | 10.3 |
| CCN1CCC(CC(=O)NCCc2nc(C)c(Cl)s2)CC1 | 13 |
| COc1ccc(CN2CCO[C@H]3CN(C4CCC4)CC[C@H]3C2=O)cc1 | 17.2 |
| O=C(CCNc1ncccn1)N1CCN(c2nccs2)CC1 | 45.7 |
| Cc1nc(Nc2ccc(Cl)cn2)sc1C(=O)NCCCN1CCCCC1 | 52.3 |
| COc1cc(C(C)=O)ccc1OCC(=O)N(C)Cc1cnn(C)c1 | 40.9 |
| COC(=O)c1ccc(CN[C@@H]2COC[C@H]2Cc2cc(C)no2)cc1 | 0.301 |
| COc1ccc(CCCN2C(=O)O[C@@H]3CN(C4CCOCC4)C[C@@H]32)cc1 | 34.9 |
| Clc1cccc(CNc2cnn(CCN3CCCCC3)c2)c1 | 21.2 |
| CN1CCN(C2COC3(CCN(Cc4ccc(F)cc4)CC3)C2)CC1 (configuration not stated) | 54.4 |
| Cc1cnn(CC2CCCN2C(=O)c2sccc2-n2cnnn2)c1 (configuration not stated) | -29.1 |
| Cc1noc(C)c1-c1nc(N(C)CCN(C)C)ncc1-c1cnccn1 | 2.71 |
| Cc1ccc(-n2nc(C)c3c(C)cc(OCC(=O)NC(C)C)nc32)cc1 | 2.55 |
| CC(C)NC(=O)N1CCN(C(=O)C(C)C)CC2(CC(=O)N(C)C2)C1 (configuration not stated) | 22.2 |
| CC(C)NC(=O)[C@@H]1C[C@@H]2CCN(Cc3ccoc3)C[C@H]2O1 | 53.9 |
| CCN(CC)C(=O)c1nc2c(s1)CCN(Cc1cccc(OC)c1)CC2 | 66.8 |
| Cc1nc(CN2C[C@@H]3CN(C(=O)C4(C#N)CC4)C[C@@H]3C2=O)cs1 | -20.2 |
| Cc1nc2ccc(C(=O)N3CC[C@H](O)[C@@H](N4CCOCC4)CC3)cc2[nH]1 | -5.71 |

| Compound | INHIBITION [%] |
| --- | --- |
| CC(=O)N1CCCN(C(=O)c2cnc(OC(C)C)c(Cl)c2)CC1 | 51.1 |
| O=C(c1ccncc1F)N1CCc2ncnc(C3CC3)c2CC1 | -2.72 |
| CN(CCO)CC1COCCN1C(=O)CCC1CCCC1 (configuration not stated) | 39.3 |
| Cc1cccc(NC(=O)C2CSc3ncc(C)c(=O)n3C2)n1 (configuration not stated) | 6.83 |
| CCCc1n[nH]c(C2CN(C(=O)c3cccnc3N(C)C)CCO2)n1 (configuration not stated) | 16.9 |
| CNc1cccc(C2CCCN(C(=O)c3ccn(C)n3)C2)n1 (configuration not stated) | 26.3 |
| COc1ccccc1CN1C[C@@H]2COC[C@]2(COCc2ccncc2)C1 | 60.2 |
| O=S(=O)(NCc1ccc(S(=O)(=O)N2CCCC2)s1)c1cc(Cl)ccc1Cl | 3.48 |
| Cc1ncsc1CN1CC[C@H]2C(=O)N(c3ccccc3)CCO[C@H]2C1 | 23.3 |
| COc1nc2cc(C)ccc2cc1CN(C)Cc1n[nH]c2c1CCCC2 | 28.15 |
| O=C(c1cnccn1)N(CCO)Cc1cc(Br)ccc1F | -7.81 |
| c1ccc(O[C@H]2CO[C@@]3(CCN(Cc4ccc5c(c4)OCO5)C3)C2)nc1 | 71.9 |
| Cc1cccc(C(C(=O)NCc2nc(-c3ncccn3)no2)N(C)C)c1 (configuration not stated) | 56.3 |
| CC(C)N(Cc1ccccn1)C(=O)CN(C)C(=O)c1cccs1 | 12.3 |
| Cc1ccccc1CCC1CCCN(Cc2nnc(-c3ccco3)o2)C1 (configuration not stated) | 35.6 |
| Cc1ccc(CN2CCc3ncc(CNC(=O)C4CCC4)n3CC2)o1 | 45.1 |
| Cc1ncsc1CCN(C)C(=O)CCc1nc2cccnc2n1C | -51 |
| Cc1c(-c2cc(C(F)F)nc3sc(C(N)=O)c(N)c23)cnn1C | -17.2 |
| CN(Cc1nncn1-c1cccc(C(F)(F)F)c1)S(C)(=O)=O | -19.1 |
| COCCN(C)C[C@@H]1CN(C(=O)NC2CCCCC2)C[C@@H]1CO | 50.2 |
| N#CC1(NC(=O)COc2cc(Cl)cc(Cl)c2)CCSC1 (configuration not stated) | 38.5 |
| CCNC(=O)C1CCN(c2cc(-c3ccccc3)nc3cc(C)nn23)C1 (configuration not stated) | 56.5 |

| Compound | INHIBITION [%] |
| --- | --- |
| COCc1nc(C(=O)N2CCCC2c2cc(C)on2)cs1 (configuration not stated) | 0.914 |
| Cc1nc2ccc(C(=O)N3C[C@@H](O)[C@H](N4CCN(C)CC4)C3)cc2[nH]1 | 46 |
| c1c[nH]c2nc(C3CCNC3)nc-2c1 (configuration not stated) | 19.3 |
| Cc1cc(CCC(=O)O)nc(C2CCCN2c2ccnc(C)n2)n1 (configuration not stated) | 50.8 |
| Cc1ccn2ncc(C(=O)N3CCCC(n4ccnc4C)C3)c2n1 (configuration not stated) | -31.5 |
| COc1cccc(CNC(=O)C(C)n2ccnc2C(C)C)c1OC (configuration not stated) | 62.1 |
| O=C(c1ccco1)N1CCO[C@@H]2CN(Cc3nccs3)CC[C@@H]2C1 | -5.89 |
| CCn1ccnc1CN1CCCC1c1noc(C2CC2)n1 (configuration not stated) | 40.9 |
| CCn1nc(C)c2nnn(CC(=O)Nc3ccc(C)c(C)c3)c(=O)c21 | 11 |
| CCc1[nH]ncc1C(=O)N1CCCC(n2cc(C)cn2)C1 (configuration not stated) | -12.2 |
| O[C@]12CCNC[C@H]1CN(c1ncccc1Cl)CC2 | 7.6 |
| c1cnnc(N2CCCC2CNc2cnc3ccccc3n2)c1 (configuration not stated) | 7.08 |
| N#Cc1cccnc1OC1CCN(S(=O)(=O)c2ccc(F)c(Cl)c2)CC1 | 64.3 |
| CC(C)CN1CCCC12CCN(c1nncs1)C2 (configuration not stated) | 37.8 |
| COc1ccc(CN2CCC3(CC(=O)N(c4cccc(F)c4)C3)C2)cc1 (configuration not stated) | 21.1 |
| Cn1cccc1C(=O)N1CCC2(CCN2c2ncccn2)C1 (configuration not stated) | 72.2 |
| CCOCCN1CCN(c2ncccc2C#N)CC1CC (configuration not stated) | 4.03 |
| CC1CCCCN1C(=O)c1coc(COc2cccc3cnccc23)n1 (configuration not stated) | 68.4 |
| CCS(=O)(=O)NC[C@]12COC[C@H]1CN(CCc1ccccc1)C2 | -58.7 |
| COCC(=O)N1CCOCC2(CCN(Cc3cccs3)C2)C1 (configuration not stated) | -13.2 |
| O=C(NCc1cc2ccccc2s1)c1cc(CN2CCCC(O)C2)on1 (configuration not stated) | 50.8 |
| Cc1cccc(CNC2CCCc3c2cnn3Cc2ccccc2)c1 (configuration not stated) | 26.4 |

| Compound | INHIBITION [%] |
| --- | --- |
| CC1c2ccc(F)cc2CCN1C(=O)c1[nH]c(=O)[nH]c(=O)c1N (configuration not stated) | 23.6 |
| CCS(=O)(=O)NC[C@]12COC[C@H]1CN(Cc1cccc(OC)c1)C2 | 39.2 |
| O=C(c1cnccn1)N1CCN(c2ccnc3ccsc23)CC1 | -7.46 |
| Cc1ccc(N2CCC(c3[nH]ncc3Cc3ccccc3)CC2)nn1 | 49.2 |
| Cn1cccc1C(=O)NC(C)(C(N)=O)c1cccc(Cl)c1 (configuration not stated) | 11.5 |
| Cn1cc(CN(Cc2cccc(-n3cccn3)c2)C2CC2)cn1 | 49 |
| CC(C)NC(=O)N1CCN(C(=O)NC(C)C)CC2(CNC(=O)C2)C1 | -2.17 |
| Cc1cc(C)c(CNC(=O)NCc2ccc3c(c2)CCC3)c(=O)[nH]1 | 30.2 |
| CCNc1cc2c(nn1)CCN(C(=O)c1nccnc1N)C2 | 23.5 |
| CN(C)CCNC(=O)c1cc(-c2cnc(N3CCOCC3)nc2)cn1C | 19.4 |
| O=C(NCC1CC[C@@H]2[C@@H]1OCCN2Cc1cccs1)c1ccco1 (some centres not stated) | 12.1 |
| NC(=O)C1CN(c2ccc3cc(Br)ccc3n2)CCO1 (configuration not stated) | 37.1 |
| O=C(CC1CCCC1)N1CC[C@H]2[C@H]1CCN2c1nncs1 | 43.8 |
| CN(Cc1ccncc1)C1CCC[C@@H]2CN(c3ncccn3)C[C@H]12 (some centres not stated) | -22.7 |
| CC(NCc1ccco1)c1nnc2n1CCCC2 (configuration not stated) | 52.9 |
| O=C(Cc1cn2ccccc2n1)N1CCCC(n2ccnc2)C1 (configuration not stated) | -43.6 |
| Cc1nnc(NCc2ccccc2Cl)c(C#N)c1C | 49.9 |
| Cc1ccc2c(c1)SCC(=O)N2CC(=O)N1CCCC1c1cc(C)on1 (configuration not stated) | -1.45 |
| CN1CC(c2ccccc2)CC12CCN(C(=O)c1cccnc1)CC2 (configuration not stated) | 51.2 |
